# PubChem BioAssay AID743279 (National Center for Advancing Translational Sciences (NCATS), 2014)
# In all, about 360,000 compounds went through this assay and about 17,000 (4.7%) were called active. Another 5% or so got no clear call; they are omitted. Only a selection was taken, and actives are over-represented in it overall. Values without a mark were called inactive. Cut-off read from the data, not from the text of the source: active = activity change below about -50%; inconclusive = mostly about -30% to -49%; inactive = weaker than that.
# Test: qHTS for Inhibitors of Inflammasome Signaling: IL-1-beta AlphaLISA Primary Screen
# Conditions: THP-1 LPS/ATP IL-1B secretion, 16 h; at 57.5 µM, stronger effect = lower value
# In short: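 Secreted IL-1B measured by AlphaLISA bead assay after 16 h compound exposure of THP-1 cells; compounds (final up to 57.5 uM) added 1 h before LPS (250 ng/mL) and ATP (1.25 mM) stimulation; lower signal means less secretion.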
# % is set by controls: 0 for no effect and ±100 for the full control effect.
row,Compound,activity change
1,CCCCN1C(=O)C(CC(=O)NC(c2ccccc2)c2ccccc2)CC(C(=O)N2CCOCC2)=C1C (stereo not given),14.9%
2,CC(C)CCC(=O)Nc1cc(S(=O)(=O)N2CCOCC2)ccc1N1CCCC1,-21.6%
3,COc1ccc(OC)c(NC(=O)N[C@H](Cc2ccccc2)C(=O)NN)c1,-13.5%
4,O=C1CC(c2ccccc2)C(=O)N2C(=O)CC(c3ccccc3)C(=O)N12 (stereo not given),-11.1%
5,Cc1cc2oc(C(=O)Nc3c(C)n(C)n(-c4ccccc4)c3=O)c(C)c2cc1Cl,0%
6,Cc1cccc(C)c1NC(=O)C(c1ccc(C(F)(F)F)cc1)n1c(=O)c(-c2ccco2)nc2ccccc21 (stereo not given),-1.25%
7,COc1ccc(-c2csc(Nc3cccc(C)n3)n2)cc1OC,-7.72%
8,Cn1c(-c2ccccc2)c[n+]2c1CCCCC2,-10.2%
9,Cc1ccc(C(=O)NC(C)C(c2cccs2)N2CCOCC2)cc1C (stereo not given),-9.25%
10,C[C@@H]1CN([C@@H](C)CO)S(=O)(=O)c2ccc(-c3ccc(C(=O)N(C)C)cc3)cc2O[C@@H]1CN(C)Cc1ccccc1C(=O)O,23.1%
11,CCc1nc2c(OCCOc3ccccc3)cccn2c1N(C=O)Cc1ccc(OC)cc1,29.8%
12,C=CCOc1ccc(/C=C2/C(=O)ON=C2C)cc1OCC,-98.7% (active)
13,O=C1N[C@@H](Cc2ccccc2)C(=O)N2[C@@H]3N(S(=O)(=O)c4ccc(F)cc4)c4ccccc4[C@]3(Br)C[C@@H]12,-2.75%
14,CC1(C)C(=O)CCC2(C)C1=CCC1C2C(=O)CC2(C)C1CCC2(O)C(=O)CO (stereo not given),15.3%
15,Cc1onc(-c2c(F)cccc2Cl)c1C(=O)Nc1cccc(S(=O)(=O)N2CCCCC2)c1,-19.9%
16,CCc1nc2c(OCc3cccc(OC)c3)cccn2c1N(C)C(=O)C(C)C,51.9%
17,COc1ccc(Cl)cc1-c1cc(C(=O)Nc2cc(OC)c(OC)c(OC)c2)[nH]n1,-10.3%
18,Cc1cc(C)cc(N(CC(=O)NC2CCCC2)C(=O)CCC(=O)Nc2cc(C)on2)c1,23.6%
19,CCc1ccc(OCC(=O)NCC(c2ccc(Cl)cc2)N2CCCCC2)cc1 (stereo not given),-99.8% (active)
20,CC(=O)Nc1ccc(NC(=O)COc2ccc(S(=O)(=O)NC(C)c3ccccc3)cc2)cc1 (stereo not given),18.3%
21,Cc1ccccc1-c1nc(NC(C)C)nc2cc(-c3ccccc3)sc12,19.3%
22,N#Cc1ccc(OCC(=O)NC(=O)NC2CCS(=O)(=O)C2)cc1 (stereo not given),-12.4%
23,Cc1c(CN2CC[C@@H](N3CCN(c4ccccn4)CC3)[C@H](O)C2)[nH]c2ccc(F)cc12,-50.8% (active)

row,Compound,activity change
1,COc1ccc(OCC(O)CN(C)C(=O)C(C)Oc2ccccc2)cc1 (stereo not given),-1.85%
2,CC(OC(=O)CNC(=O)c1ccc(Cl)c([N+](=O)[O-])c1)C(=O)NCc1ccco1 (stereo not given),-52.2% (active)
3,O=C(c1ccc(OC2CCN(Cc3ccccn3)CC2)cc1)N1CCCCCC1,2.11%
4,Cc1c(C(=O)NCc2ccc(C#N)cc2)sc(=O)n1Cc1ccc(C(=O)N(C)C)cc1,-7.66%
5,Cn1c(NN)nc2sc3c(c2c1=O)CCC3,26.1%
6,Cc1nn(C)c(Cl)c1CN1CCC(n2nccc2NC(=O)C2CCCC2)CC1,22.9%
7,Cc1cc(NC(=O)CCN2CCN(Cc3ccccc3)CC2)ccc1Br,-54% (active)
8,COc1ccc(-n2ncc3c(SCC(=O)NNC(C)=O)ncnc32)cc1,-3.94%
9,Cc1ccc([C@H]2C[C@H](O)[C@@H](n3cc(COC(=O)c4ccccc4)nn3)CN2C(=O)C2CCCCC2)cc1,-14.7%
10,CN(C(=O)c1cccc(NC(=O)Cc2ccc(NC(=O)C3CCCN(C(=O)C4CCCC4)C3)cc2)c1)C1CCC1 (stereo not given),-10.6%
11,CC1(C(=O)NS(=O)(=O)c2ccccc2)CCN1C(=O)C1CCCCC1 (stereo not given),25.7%
12,CCCc1ccc(S(=O)(=O)N2CCN(C(=O)c3cc(C)on3)CC2)cc1,21.7%
13,O=C(COC(=O)c1cccc(Cl)c1Cl)NC1CCCCCC1,4.38%
14,CCc1nc2ccc(C(=O)N3CCC(O)(Cc4ccccc4)CC3)cn2c1N(C)C(=O)Cc1ccccc1,1.17%
15,Cc1cccc(C(=O)N2CCN(S(=O)(=O)N3CCCCC3)CC2)c1,0%
16,Cc1ccc(OCc2nc(C#N)c(N3CCCC3)o2)cc1,-58.3% (active)
17,CC(C)=CCc1ccc(O)c(=O)cc1C(C)C,1.89%
18,COc1cc(NC(=O)Nc2ccc(C)cc2)cc([N+](=O)[O-])c1,-21%
19,COC(=O)COc1cccc2c(=O)n(CC(=O)NCc3ccccc3)ccc12,-57.4% (active)
20,CC(=O)Nc1cccc(Nc2ccc(C#N)cc2)c1,-18.3%
21,CC(C)OCCCNC(=O)CN1C(=O)/C(=C/c2ccccc2F)Oc2ccccc21,14.1%
22,O=C(Nc1ccc(Br)cn1)c1ccc([N+](=O)[O-])o1,-155% (active)
23,COCCNC(=S)N/N=C/c1c(C)[nH]c2ccccc12,-69.7% (active)

row,Compound,activity change
1,N#CC1(Nc2ccc3c4c(cccc24)CC3)CCCCC1,0%
2,COc1ccc(CN2C[C@H]3CON(C)[C@H]3C[C@H]2c2ccc(-c3cccc(F)c3)cc2)cc1,11.4%
3,O=C(CCC1CCCN(C(=O)Cc2ccc(F)cc2)C1)N1CCN(c2ccccn2)CC1 (stereo not given),-15.7%
4,CCN(CC)CCN(C(=O)c1cc(Cl)sc1Cl)c1nc2cc3c(cc2s1)OCO3,0%
5,COC(=O)[C@]12CCCCC=C1N(Cc1ccco1)C(=O)[C@H](CC(=O)NCCCCc1ccccc1)C2,4%
6,CCC(C)CN1C(=O)CSCC1(C)C(=O)NCc1ccccc1 (stereo not given),-5.63%
7,CC1(C(=O)NS(=O)(=O)c2cccc(OC(F)F)c2)CCN1C(=O)C1CC1 (stereo not given),0%
8,COc1ccccc1-c1cc(NC(C)=O)c2ncc(-c3ccc(F)cc3)n2c1,-21.1%
9,Cc1ccc(Cn2cc(CN3CC(N4CCN(C)CC4)CS3(=O)=O)nn2)cc1 (stereo not given),1.38%
10,COC(=O)c1ccccc1Oc1c(F)c(F)nc(N2CCOCC2)c1F,5.09%
11,Cc1cc(C(=O)COc2ccc(Br)cc2F)c(C)n1C1CC1,-54.4% (active)
12,Cc1cc(C)nc(NNC2=CC(=O)CC(C)(C)C2)n1,31.9%
13,C=CCC1(C(=O)N(C)Cc2ccccc2)CCN(C(=O)OC(C)(C)C)CC1,-21.2%
14,CCC(=O)N1CCc2cc(Br)c(S(=O)(=O)NCCN3CCCCC3CC)cc21 (stereo not given),-5.22%
15,CSCCC(NC(=O)c1ccccc1)C(=O)N1CCN(Cc2ccc(Cl)cc2)CC1 (stereo not given),-78.1% (active)
16,COc1cc(OC)cc(C(=O)N[C@H](C(=O)OCC(=O)NC(C)c2ccccc2)C(C)C)c1 (stereo not given in full),0%
17,Cc1ccccc1NC(=O)Cc1nc(COC(=O)C(C)(C)Oc2ccc(Cl)cc2)cs1,17%
18,COc1ccc(-c2csc3nc(-c4ccccc4F)oc(=O)c23)cc1OC,-84.4% (active)
19,Cc1nnc(SCC(=O)N2c3ccccc3C(C)(c3ccc(Cl)cc3)CC2(C)C)s1 (stereo not given),-71.6% (active)
20,CC(C)C[C@H]1CNC(=O)C(=O)N1C[C@H]1CCCN1C[C@H](Cc1ccc(O)cc1)N1C[C@H](CC(C)C)N(CC2CCCCCC2)C(=O)C1=O,-60.7% (active)
21,c1ccc(C2c3[nH]c4ccccc4c3CCN2Cc2cccn2-c2cccnc2)nc1 (stereo not given),47.2%
22,CCn1c2ccccc2c2cc(NC(=O)COC(=O)c3ccccc3Br)ccc21,-18.9%
23,Cc1ccc(COc2ccc(C(=O)NN)cc2)cc1,-17.7%

row,Compound,activity change
1,Cc1cccc(N2C(=O)c3ccc(C(=O)Nc4cccc(C(=O)O)c4)cc3C2=O)c1,10.8%
2,COc1ccc(Nc2cc(=O)oc3ccccc23)cc1,34.3%
3,Cc1ccc(CNC(=O)C2CCN(S(=O)(=O)c3ccc4nc5c(c(C(=O)O)c4c3)CC(C)CC5)CC2)cc1 (stereo not given),1.65%
4,O=C(c1ccc(OC2CCN(C/C=C/c3ccc(F)cc3)CC2)cc1)N1CCCCC1,-63.7% (active)
5,O=c1c2c(nc3cc(-c4cccc(Cl)c4)[nH]n13)CCCC2,-102% (active)
6,COc1ccc(C(CNC(=O)c2ccc(OCc3cscn3)cc2)N2CCCC2)cc1 (stereo not given),-24.7%
7,O=C(CSc1nnnn1-c1ccccc1)NCc1ccco1,2.34%
8,O=C(COC(=O)c1cc[n+]([O-])cc1)Nc1ccc(Cl)c(C(F)(F)F)c1,14.3%
9,CC(C)c1cc(C(=O)N(C)C2CCCN(Cc3ccccc3F)C2)n(C)n1 (stereo not given),41.9%
10,CCCCOC(=O)CCCc1ccc([N+](=O)[O-])cc1[N+](=O)[O-],17.5%
11,COc1cc(/C=C2\SC(=O)NC2=O)ccc1OCc1ccc(Cl)nc1,11.8%
12,Cc1cc(C)nc(NC(=O)c2cccc([N+](=O)[O-])c2)c1,-4.03%
13,CCCNC(=O)C1(C)CCN1C(=O)Cc1ccc(-c2ccccc2)cc1 (stereo not given),-1.04%
14,CC(C)(C)OC(=O)NNc1c2ccccc2nc2ccccc12,-75.9% (active)
15,Cc1cccc(NC(=S)NCc2ccc3[nH]c4c(c3c2)CCCC4)c1,-10.4%
16,CCOC(=O)CNC(=O)CSc1ncccc1-c1nc2ccccc2[nH]1,16.2%
17,O=C1C2C3C=CC(C4CC34)C2C(=O)N1/N=C/c1ccc(-c2ccccc2[N+](=O)[O-])o1 (stereo not given),5.29%
18,CCc1nc2c(OCc3ccc(C(F)(F)F)cc3)cccn2c1N(C)C(=O)CC(C)C,-8.97%
19,Cc1cccc(S(=O)(=O)N(C)C[C@@H]2OCc3cnnn3CCCC(=O)N([C@H](C)CO)C[C@@H]2C)c1,-0.819%
20,COc1ccc2[nH]c(C(=O)N/N=C/c3cc(OC)c(OC)c(OC)c3)cc2c1,-6.28%
21,CCCCSc1nc2c(c(=O)n1CC)SC(C)C2 (stereo not given),25.4%
